Bioassay records deposited in PubChem by National Center for Advancing Translational Sciences (NCATS).
SNCA viab count = counter-screen for SNCA expression inhibitors: cell viability; AID 1671193; HEK-293-SNCA-luc viability, GF-AFC fluorescence, 24 h; Potency, µM (highest dose often 57.1 µM), without a hit: at the highest dose activity change, negative = cytotoxicity, most hits filed as cytotoxic; 0.12% of 150,000 active;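 also: potency is read from the fitted curve at half-maximal effect; 0% = DMSO-treated cells and -100% = medium-only wells without cells; nearly all actives have a fitted effect of over 30% in size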
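HEK-293-SNCA-luc cells (1500/well) plated 24 h, then exposed 24 h to a dilution series; GF-AFC added 30 min at 37C, fluorescence 405/540 nm; normalised to medium-only and DMSO wells, Hill fit.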
IP6K1 inh = blocks human inositol hexakisphosphate kinase 1 | IP6K1 kinase, ADP-Glo luminescence, 2 h; active compounds read low | activity change, % (series mostly up to about 58 µM) | 0.81% of 140,000 active | AID 1645851; in the data active = activity change below about -25%
Target sequence (Q92551 whole entry, looked up): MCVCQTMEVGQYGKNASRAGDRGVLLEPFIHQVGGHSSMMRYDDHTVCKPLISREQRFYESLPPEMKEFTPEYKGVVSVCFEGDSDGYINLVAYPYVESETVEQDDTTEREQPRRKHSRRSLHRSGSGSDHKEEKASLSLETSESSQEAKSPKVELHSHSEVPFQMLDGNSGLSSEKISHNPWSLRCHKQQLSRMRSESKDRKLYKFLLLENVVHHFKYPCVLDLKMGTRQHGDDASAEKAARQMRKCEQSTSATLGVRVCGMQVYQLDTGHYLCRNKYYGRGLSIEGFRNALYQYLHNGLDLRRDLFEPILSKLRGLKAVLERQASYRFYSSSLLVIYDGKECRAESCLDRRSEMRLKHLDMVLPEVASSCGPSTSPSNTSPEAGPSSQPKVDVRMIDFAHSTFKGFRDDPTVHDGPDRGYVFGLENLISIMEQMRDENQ
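ADP-Glo luminescence measures ADP made by human IP6K1 during a 2 h RT reaction with ATP/IP6 (mix at 1.3 mM/130 uM); top library doses 57.5 and 19.1 uM final.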
SNCA expr inhib = reduces expression of the alpha-synuclein gene; HEK-293 SNCA-luciferase knock-in, luminescence, 24 h; Potency, µM (highest dose often 57.2 µM), without a hit: top-dose activity change, negative = inhibition, hits mostly inhibitors; 0.17% of 140,000 active; AID 1671194;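 also: potency is read from the fitted curve at half-maximal effect; plate controls were DMSO cells for no effect and cell-free wells for full effect; nearly all actives have a fitted effect of over 45% in size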
GPT2 inh = blocks human glutamate pyruvate transaminase 2. AID 1671188. Recombinant GPT2, coupled pyruvate oxidase/HRP Amplex Red fluorescence. 0.25% of 100,000 active. Potency, µM (doses to about 57.7 µM), for the others: at the highest dose activity change, negative = inhibition, hits mostly inhibitors; also: potency is read from the fitted curve at half-maximal effect; nearly all actives have a fitted effect of over 60% in size
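Inhibition is scored from Amplex Red fluorescence generated when pyruvate oxidase and HRP act on pyruvate released by GPT2. Reactions contain 10ng/uL enzyme, 250uM a-KG and 2mM L-alanine and run 30 min at room temperature.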
IP6K1 inh cnf = confirmation of human IP6K1 inhibitors | 13% of 1,200 active | recombinant IP6K1 kinase, ADP-Glo luminescence, 2 h | AID 1645852 | shares compounds with IP6K1 inh | Potency, µM (series often up to 49 µM), inactives show top-dose activity change, negative = inhibition, usual class: inhibitors; also: potency is read from the fitted curve at half-maximal effect; nearly all actives have a fitted effect of over 65% in size
An asterisk follows results filed as active; i = inactive; ? = inconclusive; · = no result given; ! = a repeat was not active; [ ] = dose if it differs, or a comment. Hits are enriched below; roughly 1.1% of the tested compounds scored in any of these assays. Unless noted, calls follow the shape of the dose curve; as a rule, active = well fitted curve in the direction sought with a large enough effect; inconclusive = small, poorly fitted or top-dose-only effect, or another doubt; inactive = no such curve, though single readings can be large; an effect the other way counts as inactive or inconclusive. Unless noted, % is scaled to controls: 0 for no effect and ±100 for the full control effect.

SMILES | SNCA viab count | IP6K1 inh | SNCA expr inhib | GPT2 inh | IP6K1 inh cnf
Cc1nn2c(c1-c1ccnn1C(C)C)N(Cc1ccc(O)cc1)CCC2 | 6%[87.6 µM] | 21 | 6%[87.6 µM] | i | ·
Fc1ccc(-c2csc(=Nc3cccc(C(F)(F)F)c3)n2Cc2ccc3c(c2)OCO3)cc1 | 13% | -26* | 1% | · | 2%
CCOC(=O)c1cccc(NC(=O)CCCn2nc(C)c3c(C)n(-c4ccccc4)nc3c2=O)c1 | -1% | -100* | -10% | · | 8%
CN(C)CC(=O)N1Cc2ccccc2CC2(CCCN(CC3CCNCC3)C2)C1 (stereo unspecified) | -14% | 12 | 3% | ? | ·
Cc1cc(N2CCOCC2)ccc1Nc1nc(NC2CCCCC2)c2[nH]cnc2n1 | -27% | -47* | · | -5% | 2.1µM*
C/C=C(/C)C(=O)O[C@H]1[C@H](OC(=O)/C(C)=C\C)[C@@]23C(CC1(C)C)[C@]1(CCC4[C@@]5(C)CC[C@H](O[C@@H]6O[C@H](C(=O)O)[C@@H](O)[C@H](O[C@@H]7O[C@H](CO)[C@H](O)[C@H](O)[C@H]7O[C@@H]7O[C@@H](C)[C@H](O)[C@@H](O)[C@H]7O[C@@H]7OC[C@@H](O)[C@H](O)[C@H]7O)[C@H]6O[C@@H]6O[C@H](CO)[C@H](O)[C@H](O)[C@H]6O)C(C)(C)C5CC[C@@]4(C)[C@]1(C)C[C@H]2O)O[C@H]3O (stereo partly specified) | 3.6µM* | 15 | · | i[11.5 µM] | ·
O=S(=O)(NC1CCN(c2ccc3nnc(-c4ccccc4)n3n2)CC1)c1cccs1 | · | -27* | · | · | ?
COCCNC(=O)CCn1c(=O)c2cc(OC)c(OC)cc2n(CC(=O)Nc2ccc(Cl)cc2F)c1=O | 7% | -10 | -2% | · | ·
COc1ccc(CN(C)Cc2ccoc2)cc1OCC(O)CN1CCCCC1 (stereo unspecified) | -27% | -38* | -8% | i[11.5 µM] | -11%
CCc1ccc(CNC(=O)CN2CC3CC(C2)[C@H]2CCCC(=O)N2C3)cc1 (stereo partly specified) | 1% | 3 | -16% | i | ·
O=C(O)CCc1ccc(-c2ccccc2)n1-c1ccc(C(=O)O)cc1 | 7% | -27* | 12% | · | -12%
CC1(CNc2ccccc2)COc2ccc(C(=O)NCCc3cnc[nH]3)cc2N1 (stereo unspecified) | -2%[87.6 µM] | -40* | -10%[87.6 µM] | i | ?
COc1cccc2c1C(=O)c1c(O)c3c(c(O)c1C2=O)C[C@@](O)(C(=O)CO)C[C@@H]3O[C@H]1C[C@H](N)[C@H](O)[C@H](C)O1 | -7%[23.9 µM] | -21 | -54%[25.6 µM] | i | ·
CN1C[C@@H](NC(=O)Nc2ccccc2)C[C@H]1c1nc(-c2ccccc2)no1 | 2%[87.6 µM] | -25* | 49%[87.6 µM] | i | ?
COc1ccc(-c2nc3sc(CCNC(=O)C(=O)Nc4ccc(C)cc4C)c(C)n3n2)cc1 | -5% | -1 | 27% | · | ·
c1csc(-c2nc3ccccn3c2Nc2ccc3c(c2)OCCO3)c1 | -12% | 43 | -9% | · | ·
COC(=O)c1c(SCC(=O)Nc2ccccc2C(F)(F)F)[nH]c2ccc(Cl)cc2c1=O | 10% | -1 | -4% | · | ·
Cc1cc(=O)n(CC(=O)Nc2cc(C)on2)c(N2CCOCC2)n1 | -2% | 6 | -28% | 3% | ·
C[C@@H]1COC(Nc2ccc3ncnc(Nc4ccc(OCc5nccs5)c(Cl)c4)c3c2)=N1 | ? | -34* | -17% | 2% | ?
CCCn1cc(S(=O)(=O)c2cccc(Cl)c2)c(=O)c2cc(F)c(N3CCN(CC)CC3)cc21 | -20% | -15 | -3% | · | ·
Cc1ccn2c(Nc3ccc4c(c3)OCCO4)c(-c3cccs3)nc2c1 | -13% | -27* | 58% | · | -16%
COc1ccc(N2C(=O)CSC23C(=O)N(C)c2ccccc23)cc1Cl (stereo unspecified) | -1% | -26* | -14% | · | -18%
NC(=O)Cc1c[nH]c2ncc(-c3cccc(OC(F)(F)F)c3)cc12 | -16%[87.6 µM] | -27* | -25%[87.6 µM] | ? | ?
COc1ccc(-c2cn3c(n2)sc2cc(C(=O)NCc4cccs4)ccc23)cc1 | -7% | -3 | 133% | · | ·
OCCCNc1cc(-c2ccnc(Nc3cccc(Cl)c3)n2)ccn1 | ? | -26* | ? | ? | ?
SMILES | SNCA viab count | IP6K1 inh | SNCA expr inhib | GPT2 inh | IP6K1 inh cnf
COc1cccc(N2CCN(C(=O)CCSCc3ccccc3F)CC2)c1 | 3% | -29* | 45% | · | -13%
c1ccc(-c2nc(-c3ccncc3)no2)c(OC2CCN(C3CCCC3)C2)c1 (stereo unspecified) | -9% | -9 | 10% | i | ·
O=C(Nc1cc(F)ccc1F)c1cc2nc(-c3ccco3)cc(C(F)(F)Cl)n2n1 | 8% | -26* | -21% | · | -16%
COc1ccc(-c2c(C(=O)NCc3ccccn3)nc3sccn23)cc1 | -6% | -30* | -4% | 2% | 1%
O=C(O)c1cccc(NC(=O)c2cccc(S(=O)(=O)Nc3cccc(C(=O)O)c3)c2)c1 | 3% | -28* | 23% | · | ?
COc1cc(C2CC(=O)Oc3c2c(=O)[nH]c2ccccc32)cc(OC)c1OC (stereo unspecified) | 5% | -14 | 17% | · | ·
COc1ccc(-c2cc(N3CCCN(C(=O)CCc4ccccc4)CC3)n[nH]2)cc1 | -22% | 4 | 13% | ? | ·
O=C(CSc1nc2c(cnn2-c2ccc(F)cc2)c(=O)[nH]1)Nc1ccc(Br)cc1 | -2% | -28* | 4% | · | -1%
O=C(Nc1ccccc1Cl)c1cc(S(=O)(=O)N2CCC3(CC2)OCCO3)ccc1F | 5% | -35* | -3% | · | ?
Cc1nn2c(=O)cc(COC(=O)c3ccc(F)cc3)nc2s1 | -5% | -27* | 71% | · | -13%
COc1ccc(CNC(=O)CN(c2ccc(OC)cc2)S(=O)(=O)c2c(C)[nH]c(=O)[nH]c2=O)cc1 | 13% | -12 | 85% | · | ·
Clc1ccc2c(c1)-n1cc(-c3ccccc3)nc1CO2 | ? | -28* | 85% | · | ?
O=C(c1ccc2nccn2c1)N1CCC(c2ccccc2F)C1 (stereo unspecified) | -8% | 40 | 10% | -14% | ·
CCCCNC(=O)c1cc(Sc2ccc(OCC)cc2)nc2ccccc12 | 13% | -26* | 14% | · | -12%
Cc1nonc1CC(=O)NC1CC(c2cc(=O)[nH]c(C3CC3)n2)C1 (stereo unspecified) | 1% | -15 | 11% | i | ·
COc1ccc(C(=O)N(Cc2cc(OC)c(OC)c(OC)c2)CC2CCCO2)cc1 (stereo unspecified) | ? | -25* | 25% | · | 5%
CCn1nccc1C(=O)N1CCc2nc3cc(-c4ccccc4Cl)[nH]n3c(=O)c2C1 | 1% | 0 | ? | i | ·
Cc1oc2c(c(C)cc3oc(=O)c(CC(=O)NCCc4ccccc4F)c(C)c32)c1C | -1% | -27* | 17% | · | -12%
COc1ccc(Cn2ccc3nc(C)c(C(=O)Nc4cccc(SC)c4)cc3c2=O)cc1 | -20% | -1 | -12% | · | ·
CC(C)N(Cc1ccccc1)C(=O)c1cc2ccc3cccnc3c2[nH]1 | -30% | 8 | 48% | · | ·
CN(C)c1ccc(CN2CCC3(C2)C(=O)N(c2ccccc2)c2ccccc23)cc1 (stereo unspecified) | -26% | -6 | -19% | i | ·
COc1ccc(CCNC(=O)CS(=O)Cc2nc(-c3ccc(C)cc3)oc2C)cc1OC (stereo unspecified) | -10% | -3 | -2% | · | ·
Cn1ncc2c(Nc3cccc(F)c3)ncnc21 | 4% | -28* | 18% | · | ?
O=C(NCc1ccco1)c1ccc2c(c1)N(Cc1ccc(Cl)cc1)C(=O)c1ccccc1S2=O (stereo unspecified) | -5% | 29 | -23% | · | ·
CCCOc1ccc(C(=O)N(Cc2ccc(N(C)C)cc2)CC2CCCO2)cc1 (stereo unspecified) | -9% | -10 | 15% | · | ·
O=C(CN1C(=O)NC(c2ccc(Cl)cc2)C2=C1COC2=O)NC1CCCC1 (stereo unspecified) | 2% | 1 | ? | i | ·
